PubChem BioAssay AID1345085 (National Center for Advancing Translational Sciences (NCATS), 2018)
Records with an inconclusive call do not appear. Active and inactive are the calls of the source. Calls follow the shape of the dose curve; as a rule, active = well fitted cell-killing curve with a large enough effect; inconclusive = small, poorly fitted or top-dose-only effect, or effect the other way; inactive = no such curve, though single readings can be large or run the other way.

Each compound was assayed on SW626 (assay: Confirmatory qHTS for gynecologic anti-cancer compounds from libraries of approved drugs and bioactive compounds). Conditions: gynecologic cancer cell panel viability, ATPlite luminescence, 48 h; series mostly up to 57.6 µM; activity change, negative = viability loss: at the top concentration.
In short: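 IC50 values derive from an ATPlite ATP-content luminescence assay following 48 h treatment at 37 C. Each compound ran as an 11-concentration, threefold series (57.5 uM to 0.977 nM); HEK 293T served as control line for selectivity index.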
% is scaled to controls: 0 for no effect and ±100 for the full control effect; potency is read from the fitted curve at half-maximal effect.
Also: nearly all actives have a fitted effect of over 55% in size.

| SMILES | activity change, negative = viability loss | Potency |
| --- | --- | --- |
| CN(C)/N=N/c1nc[nH]c1C(N)=O | 7.16% (inactive) |  |
| CCCc1nn(C)c2c(=O)[nH]c(-c3cc(S(=O)(=O)N4CCN(C)CC4)ccc3OCC)nc12 | 10.3% (inactive) |  |
| COc1ccc(CCC(=O)c2c(O)cc(O[C@@H]3O[C@H](CO)[C@@H](O)[C@H](O)[C@H]3O[C@@H]3O[C@@H](C)[C@H](O)[C@@H](O)[C@H]3O)cc2O)cc1O | 3.71% (inactive) |  |
| CCOC(=O)C1=C(C)NC2=C(C(=O)CC(C)(C)C2)C1c1ccc(-c2ccccc2)cc1 (centres undefined) | 8.62% (inactive) |  |
| O=C(/C=C/c1cccc(S(=O)(=O)Nc2ccccc2)c1)NO |  | 1.33 µM (active) |
| CC(Oc1ccc2[nH]nc(/C=C/c3cnn(CCO)c3)c2c1)c1c(Cl)cncc1Cl (centres undefined) | 10.8% (inactive) |  |
| CCN(CC)CCCC(C)Nc1ccnc2cc(Cl)ccc12 (centres undefined) | -5.13% [at 19.5 µM] (inactive) |  |
| CN(C[C@@H]1COCCO1)S(=O)(=O)Nc1ccc2ccc3ncc(-c4cnn(C)c4)cc3c(=O)c2c1 | 0.279% (inactive) |  |
| CN(C)c1ccc(-c2nc3ncc(Cl)c(N4CCN(CC(=O)Nc5nccs5)CC4)c3[nH]2)cc1 | -9.1% [at 19.5 µM] (inactive) |  |
| O=C(CCCCCCC(=O)Nc1ccccc1)NO |  | 2.17 µM (active) |
| COc1cc2c(NC3CCN(C(C)C)CC3)nc(C3CCCCC3)nc2cc1OCCCN1CCCC1 |  | 10.9 µM (active) |
| Cn1cnc2c(F)c(Nc3ccc(Br)cc3Cl)c(C(=O)NOCCO)cc21 |  | 2.73 µM (active) |
| COc1c(C)c2c(c(O)c1C/C=C(\C)CCC(=O)OCCN1CCOCC1)C(=O)OC2 | -9.7% (inactive) |  |
| Cc1ccc(C(=O)N(CCCN)C(c2oc3cc(Cl)ccc3c(=O)c2Cc2ccccc2)C(C)C)cc1 (centres undefined) |  | 24.3 µM (active) |
